# D3 ag: qHTS of D3 Dopamine Receptor Agonist: qHTS; AID 652048, 2013; D(3) dopamine receptor (Homo sapiens), P35462; D3R DiscoveRx beta-arrestin cells, luminescence, 90 min; 0.58% of 410,000 active; max activation, %; in the data active means max activation above about 30%
# Target sequence (P35462 whole entry, looked up): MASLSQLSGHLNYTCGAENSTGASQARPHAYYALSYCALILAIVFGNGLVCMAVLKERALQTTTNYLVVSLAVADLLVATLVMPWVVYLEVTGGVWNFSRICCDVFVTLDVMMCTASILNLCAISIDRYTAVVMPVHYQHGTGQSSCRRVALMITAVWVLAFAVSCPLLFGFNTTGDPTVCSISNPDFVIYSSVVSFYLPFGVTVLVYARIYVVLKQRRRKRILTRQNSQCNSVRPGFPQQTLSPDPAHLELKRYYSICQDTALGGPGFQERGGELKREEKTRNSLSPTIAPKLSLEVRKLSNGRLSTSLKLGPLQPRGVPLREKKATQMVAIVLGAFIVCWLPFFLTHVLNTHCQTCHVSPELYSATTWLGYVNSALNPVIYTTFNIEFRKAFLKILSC
#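 Agonist-mode cell screen: cells plated at 1500/well and incubated overnight at 37 °C, then exposed to library compounds for 90 min at 37 °C. Detection reagent was added for 30–60 min at room temperature, and luminescence was read.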
# Giardia kill: Small Molecules that selectively kill Giardia lamblia: qHTS; Giardia lamblia trophozoite viability; activity change, % at 7.66 µM, hits read low; 0.15% of 340,000 active; in the data active means activity change below about -80%; inconclusive means between about -30% and that limit;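 further: parasites exposed to compound for two days anaerobically before the ATP read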
#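 Giardia trophozoites, 100 cells per well, were exposed to compounds for 48 hrs at 37 deg C under anaerobic conditions; viability was then read as ATP content by bioluminescence after 15-30 min at room temperature.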
# B2AR arrestin: qHTS assay of beta-arrestin-biased ligands of beta2-adrenergic receptor | beta-arrestin recruitment to beta2AR, cell-based reporter | 0.02% of 330,000 active | Beta-2 adrenergic receptor (Homo sapiens), P07550 | Potency, µM (top dose mostly 46.1 µM), actives largely listed as activators | AID 492947, 2010; active means well fitted activation curve with a large enough effect; inconclusive means small, poorly fitted or top-dose-only effect; further: nearly all actives have a fitted effect of over 65% in size
# D3 antag: qHTS of D3 Dopamine Receptor Antagonist: qHTS. D3R cells, DiscoveRx beta-arrestin luminescence, antagonist mode; active compounds read low. 2.5% of 360,000 active. AID 652054, 2013. max response, negative = inhibition, %. D(3) dopamine receptor (Homo sapiens), P35462; in the data active means max response below about -50%; inconclusive means no clear call, values can overlap the other calls
#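 Cells expressing the human receptor were seeded at 1500 cells/well, incubated overnight at 37 degrees C in 5% CO2, then exposed to library compounds with dopamine controls for 90 minutes at 37 degrees C before luminescent detection.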
# A number is an active result; . = inactive; ? = inconclusive; / = no result given. Only some compounds are listed: those with a hit (about 2.8% of all), similar ones and a draw of the others.
SMILES,D3 ag,Giardia kill,B2AR arrestin,D3 antag
CCn1c(C(=O)NCc2cccc(Br)c2)cc2oc3ccccc3c21,.,/,/,/
O=[N+]([O-])c1ccccc1S(=O)(=O)Oc1ccccc1/C=N/n1cnnc1,.,?,.,.
CN(C)C(=O)CCC(=O)N1CCCC(C(=O)c2ccc3c4c(cccc24)CC3)C1 (stereo unspecified),.,.,.,.
O=C(NCCCN1CCN(c2ccccc2)CC1)c1nnc(Cc2ccc(F)cc2)o1,.,/,/,/
O=C(OCn1ncc(Br)c(Br)c1=O)c1ccc(F)cc1,.,.,.,-83
COCCCNC(=O)C1CCN(C(=O)c2cc3sccc3n2Cc2ccc(F)cc2)CC1,.,.,.,.
CC1(C)OC(=O)C2(Cc3cc(C(F)(F)F)ccc3N3CCCCC32)C(=O)O1 (stereo unspecified),/,.,/,/
O=C(NCc1ccccc1)C1CCN(S(=O)(=O)Cc2ccccc2)CC1,.,/,/,/
Cc1cc(OC(C)C(=O)Nc2c(C(=O)c3ccc(F)cc3)oc3ccccc23)ccc1Cl (stereo unspecified),.,/,/,/
COc1cc(CNC(=O)Nc2nc(C(N)CCc3ccccc3)cs2)cc(OC)c1OC (stereo unspecified),.,/,/,.
COc1ccc(N2CCN(CCCNC(=O)Cn3c(=O)c4cccn4c4ccccc43)CC2)cc1,.,.,.,-60
C/C(=N\NC(=S)NC(C)C)c1ccccc1OC(F)F,.,.,?,.
COc1ccc(C[C@H]2CN3C(=NC[C@@H]3Cc3ccc(O)cc3)N2C[C@H](C)NC(=O)CCC2CCCCC2)cc1,.,.,?,?
COCCCNC(=O)c1ccc(N2CCOCC2)c(NS(=O)(=O)c2ccc(OC)cc2)c1,.,.,.,-73
Cc1ccc(SCC(=O)Nc2ccc(N3CCN(C)CC3)c(F)c2)cc1,.,.,.,-53
CCNC(=O)C1(C)CCN(Cc2csc(-c3ccccc3)n2)C1 (stereo unspecified),.,/,/,-113
COCc1nnc(NC(=O)C2CCN(C(=O)c3ccccc3)CC2)s1,/,.,/,/
COC(=O)C1(Cc2cc(-c3ccc(OC)cc3OC)no2)CCN(C(=O)OC(C)(C)C)CC1,77,.,.,.
CC(C)c1cc(C(=O)Nc2cccc(C(F)(F)F)c2)no1,.,.,.,-53
O=C(CCC1N=C2c3ccccc3N=C(SCc3cccc(F)c3)N2C1=O)NCc1ccc(F)cc1 (stereo unspecified),.,/,/,/
Nc1nc(N)c(N=Nc2ccc(Cl)cc2)c(=O)[nH]1,.,.,.,.
O=[N+]([O-])c1c(Nc2ccccn2)cc(Cl)c2nonc12,.,.,.,-86
CC1CCCN(CCC(=O)Nc2ccc(Br)cc2)C1 (stereo unspecified),.,.,.,-86.3
NC(=O)c1cc(S(=O)(=O)NCC2CCC(C(=O)Nc3cccc(Cl)c3)CC2)cs1 (stereo unspecified),.,/,/,/
Cc1cccc(NC(=O)Cn2c(O)c(N=NC(=O)c3ccccc3O)c3ccccc32)c1,.,.,.,-71
SMILES,D3 ag,Giardia kill,B2AR arrestin,D3 antag
CCOC(=O)c1cc(OC(=O)c2ccc(Cl)cc2)n(-c2ccccc2)n1,.,/,/,/
O=C(C1=C(O)C(=O)N(c2ncccn2)C1c1cccc(Cl)c1)c1ccco1 (stereo unspecified),.,.,/,-74.5
COc1ccc(CN2C3CCCC2CC(NC(=O)Nc2ccccc2C)C3)cc1 (stereo unspecified),.,.,.,-91.9
Cc1nc2nc(NC(=O)c3ccc(C(C)(C)C)cc3)[nH]n2c(=O)c1C,.,/,/,/
CCOC(=O)c1sc(NS(=O)(=O)c2ccc(F)cc2)nc1C,.,.,.,.
COc1ccc(NC(=O)NCCN2CCN(c3cccc(Cl)c3)CC2)cc1,.,.,.,-58.4
COc1ccccc1NC(=S)NNC(=O)c1ccncc1,.,.,.,.
CC1CCc2c(C(=O)NCCN3CCOCC3)csc2C1 (stereo unspecified),.,.,.,.
c1ccc(COc2ccc(-c3csnn3)cc2)cc1,.,.,.,-61.4
Cc1ccc(-c2ccc(/C=N/N3C(=O)C4C5C=CC(CC5)C4C3=O)o2)c([N+](=O)[O-])c1 (stereo unspecified),.,-102,.,?
CCC(=O)OCCNc1cc(SCCC(=O)OC)c2nonc2c1[N+](=O)[O-],.,.,.,.
COCCNC(=O)C1(C)CCCN(Cc2cccc(OC(=O)c3ccccc3)c2)C1 (stereo unspecified),.,/,/,.
CCN(C(=O)Cn1c(=O)n(Cc2ccc3c(c2)OCO3)c(=O)c2ccc(C(=O)NC3CCCCC3)cc21)c1cccc(C)c1,.,/,/,/
O=C1C=CC2(C=C1)O[C@H](Cc1ccccc1)[C@@H](Cc1ccccc1)O2,.,.,/,-109
COc1cc(-c2ccc(-[n+]3nc(-c4ccccc4)nn3-c3ccc([N+](=O)[O-])cc3)c(OC)c2)ccc1-[n+]1nc(-c2ccccc2)nn1-c1ccc([N+](=O)[O-])cc1,.,/,/,/
O=C(NCc1ccc(-c2csnn2)cc1)c1cc(Cl)cc(Cl)c1,.,.,.,.
COc1ccc(CCNS(=O)(=O)c2ccc(F)c(C(=O)Nc3ccc(Cl)cc3)c2)cc1OC,.,/,/,/
CC(C)Cc1nc2oc3c(NCC4CCCO4)ncnc3c2c2c1CCC2 (stereo unspecified),57.8,.,.,.
C#CCC(Cc1cnc2nc(N)nc(N)c2n1)c1ccc(C(=O)N[C@@H](CCC(=O)O)C(=O)O)cc1 (stereo partly specified),.,/,/,/
CC(C)(C)c1ccc(S(=O)(=O)N(CCCN2CCOCC2)Cc2cccs2)cc1,.,.,.,-67
O=[N+]([O-])c1ccc(C(O)C23CN4CN(CN(C4)C2)C3)cc1 (stereo unspecified),.,.,.,-69
Cn1c(C(=O)NCCN2CCOCC2)cc2sccc21,.,.,.,-62.5
Cc1ccc(-n2ncc(C(=O)N3CCC(c4ccccc4)C3)c2C2CCN(C(=O)OC(C)(C)C)CC2)cc1 (stereo unspecified),.,/,/,/
CC1=NN(C(N)=S)C(=O)C1N=Nc1ccc(O)cc1 (stereo unspecified),.,.,.,-66.2
Cn1cc(S(=O)(=O)N2CCCCC2)cc1C(=O)Nc1cccc(C#N)c1,.,/,/,/
SMILES,D3 ag,Giardia kill,B2AR arrestin,D3 antag
O=C(N/N=C/c1ccc(O)cc1O)C1CC1,.,.,/,-91.6
CCN(CC)S(=O)(=O)c1ccc(-c2nnc(SCC(C)=O)o2)cc1,.,.,.,.
O=C(CSc1nc(C2CC2)nc2sc3c(c12)CCCC3)NCc1ccco1,.,.,.,-112
COC(CN1CCc2c(C)nc3c(C#N)cnn3c21)OC,.,.,.,.
Clc1ccccc1CN(Cc1ccccc1)c1ncnc2nc[nH]c12,.,.,.,-64
Nc1c([N+](=O)[O-])cc2c3c(cccc13)CC2,.,/,/,-73
Cn1cccc1-c1cc(C(=O)N/N=C/c2ccccc2Cl)[nH]n1,.,.,.,-78
CCOc1cc(CNC(=O)c2ccc3nc(CCc4ccccc4)oc3c2)ccc1OC,.,/,/,/
COc1ccc(C(=O)Nc2ccc3c(c2)nc(CN2CCN(C(C)=O)CC2)n3C)cc1,.,.,.,.
Cc1ccc(Nc2nc(NCc3ccco3)nc3nccnc23)cc1Cl,/,.,/,/

# Assay outcomes as filed in PubChem BioAssay.
